Screening results (PubChem)
This is a sample that favours compounds with a hit; in the whole collection about 7.5% have one here.
ELG1 genotox – genotoxicity induction in ELG1-luciferase HEK293T cells | 1.3% of 330,000 active | Potency, µM (series often up to 46 µM), most hits filed as activators | HEK293T ELG1-luciferase reporter, luminescence, 16 h; also: nearly all actives have a fitted effect of over 60% in size
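Luminescence read-out: rising ELG1-luciferase signal, reflecting elevated ELG1 protein under genetic stress, flags genotoxic compounds. Cells were treated for 16 hr at 37 °C before ONE-Glo detection.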
NPC1 promoter act – NPC1 promoter activation | Potency, µM (series often up to 9.22 µM), hits mostly activators | AID 485313 | Huh7 NPC1 promoter luciferase reporter, 24 h | 2.4% of 320,000 active; also: nearly all actives have a fitted effect of over 60% in size
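Compounds in DMSO were transferred onto Huh7 NPC1-luciferase reporter cells pre-incubated 2 h; after 24 h at 37 °C, Amplite reagent was dispensed and luminescence recorded 10 min later.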
FLuc modulator – firefly luciferase modulation, counter-screen for miR-21 project | P08659 | purified FLuc, Km substrates, luminescence inhibition | Potency, µM (top dose mostly 57.5 µM), usual class: inhibitors | 6.9% of 360,000 active; also: nearly all actives have a fitted effect of over 55% in size
Target sequence (P08659 whole entry, looked up): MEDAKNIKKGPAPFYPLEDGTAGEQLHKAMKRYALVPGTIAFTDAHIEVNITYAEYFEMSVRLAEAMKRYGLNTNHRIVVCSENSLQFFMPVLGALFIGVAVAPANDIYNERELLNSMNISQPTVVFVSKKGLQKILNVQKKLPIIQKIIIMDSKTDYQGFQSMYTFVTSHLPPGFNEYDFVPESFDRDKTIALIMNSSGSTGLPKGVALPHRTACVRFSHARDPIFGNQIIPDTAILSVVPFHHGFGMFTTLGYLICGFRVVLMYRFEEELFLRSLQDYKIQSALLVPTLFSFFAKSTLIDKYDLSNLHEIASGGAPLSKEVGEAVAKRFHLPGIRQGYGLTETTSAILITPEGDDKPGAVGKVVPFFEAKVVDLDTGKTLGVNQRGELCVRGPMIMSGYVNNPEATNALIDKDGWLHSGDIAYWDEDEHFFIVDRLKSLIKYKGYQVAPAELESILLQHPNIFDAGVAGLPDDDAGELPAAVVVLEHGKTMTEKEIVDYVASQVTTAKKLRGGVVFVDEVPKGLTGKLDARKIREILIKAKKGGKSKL
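Biochemical qHTS of compounds, final roughly 60 µM downward over six points, against 10 nM purified firefly luciferase using Km concentrations of substrates (10 uM D-luciferin, 10 uM ATP) in Tris acetate pH 7.5 buffer; luminescence output.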
SMN2 splice enh – increases expression of the SMN2 splice variant; HEK293 SMN2-luciferase splicing reporter, luminescence, 30-36 h; Potency, µM (highest dose often 46.1 µM), most hits filed as activators; 2.8% of 210,000 active; also: nearly all actives have a fitted effect of over 55% in size
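HEK293 cells carry an SMN2 minigene-luciferase reporter in which exon 7 inclusion puts luciferase in frame. Cells were seeded at 2000 cells/well, attached for 10-12 hours, then exposed to compounds for 30-36 hours at 37C before ONE-Glo luminescence.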
Rab9 prom act – activates the Rab9 promoter; Huh7 Rab9 promoter-luciferase reporter, luminescence, 24 h; 2.8% of 320,000 active; Potency, µM (highest dose often 9.22 µM), hits mostly activators; also: nearly all actives have a fitted effect of over 60% in size
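Rab9 promoter-driven luciferase in stably transfected Huh7 cells; 1500 cells/well rested 2 h, exposed to compound in DMSO for 24 h at 37 °C, 5% CO2. Luminescence read 10 min after adding luciferase reagent at ambient temperature.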
Numbers stand for hits; - = inactive; ? = inconclusive; . = no result shown; ! = a repeat was not active. Calls follow the shape of the dose curve; as a rule, active = well fitted curve in the direction sought with a large enough effect; inconclusive = small, poorly fitted or top-dose-only effect, or another doubt; inactive = no such curve, though single readings can be large; an effect the other way counts as inactive or inconclusive.

SMILES	ELG1 genotox	NPC1 promoter act	FLuc modulator	SMN2 splice enh	Rab9 prom act
CN(Cc1cccs1)C(=O)c1cc(S(=O)(=O)N2CCOCC2)ccc1F	-	-	-	.	-
COc1cc(/C=C2/C(=O)ON=C2c2ccccc2)ccc1O	-	-	19µM	-	-
Cc1ccc(C(=O)N/N=C/c2ccc3c(c2)OCO3)o1	?	3.16µM	6.01µM	12.6µM	2.82µM
COc1ccccc1C(=O)Nc1ccc(-c2nnn(CC(=O)N3CCN(C(=O)c4ccco4)CC3)n2)cc1	-	-	17µM	-	-
CCn1c(-c2cc(-c3ccccc3OC)nc3ccccc23)n[nH]c1=S	-	-	-	-	-
Cc1ccccc1-c1nnc(SCC(=O)N2CCCC2)o1	?	?	17µM	.	?
CCOC(=O)c1sc(NC(=O)c2cccc(S(=O)(=O)N3CCc4ccccc43)c2)c(C#N)c1C	-	-	-	.	-
CCc1ccc(OCc2ccc(C(=O)O)o2)cc1	?	?	2.1µM	.	?
Cc1oc(/N=C/c2ccc(F)cc2)c(C#N)c1C	-	-	?	.	-
COc1ccc(NC(=O)c2cccnc2SC)cc1OC	-	-	-	-	-
Cc1nc(C)c(-c2csc(Nc3ccc(O)c(C(=O)O)c3)n2)s1	-	-	9.53µM	.	-
Cc1cccc(NC(=O)CSCC(=O)N=c2sccn2C)c1	-	-	-	.	-
Cc1ccc(NC(=O)N2CCN(C(=O)C3CCCO3)CC2)cc1 (stereo not given)	-	-	-	.	-
S=C(NCc1ccncc1)Nc1ccc(Br)cc1Cl	-	-	-	.	-
c1cncc(Nc2nc(-c3ccncc3)cs2)c1	-	-	?	-	-
COc1ccc(N2Cc3cccc(C(=O)Nc4ccc(C(C)C)cc4)c3C2=O)cc1	.	.	0.27µM	?	.
CCOC(=O)c1nc2c(ccc3ccccc32)cc1C	-	-	15.1µM	.	-
O=C(Nc1cccc(Br)c1)c1ccc2nc(N3C(=O)CCC3=O)sc2c1	-	-	17µM	-	-
COC(=O)C1=C(C)N(CCc2c[nH]c3ccccc23)C(=O)/C1=C\N(C)C	-	-	-	-	-
NC(=O)c1ccc(F)cc1	-	-	-	-	-
O=C(Nc1ccc(Cl)c(Cl)c1)c1ccncc1	-	-	?	-	-
COc1ccc2c(c1)oc(=O)c1ccccc12	-	-	?	-	-
CCC1CN(C(=O)N2CCC(C(=O)Nc3ccccc3F)CC2)c2ccccc2O1 (stereo not given)	-	-	11µM!	.	-
C/C(=N\NC(=S)Nc1ccc(C)c(C)c1)c1ccc(N2CCOCC2)cc1	-	-	-	-	-
CCCN(CCC)CCNC(=O)C1CCN(c2nc3ccc(CC)cc3s2)CC1	.	.	21.3µM	-	.
SMILES	ELG1 genotox	NPC1 promoter act	FLuc modulator	SMN2 splice enh	Rab9 prom act
O=C(Nc1ccccc1N1CCCCC1)c1ccc(N2C(=O)c3ccccc3C2=O)cc1	-	-	-	-	-
Cc1nc(SCC(=O)N2c3ccccc3NC(=O)CC2C)c2c(C)c(C)sc2n1 (stereo not given)	-	-	-	.	-
COc1ccc(S(=O)(=O)Nc2ccc(C)cc2)cc1N(C)S(=O)(=O)c1ccc(Cl)cc1	-	-	-	.	-
CSc1cccc(NC(=O)COc2ccccc2)c1	-	-	17µM	-	-
CCOC(=O)c1nnc(-c2ccc(C)cc2)nc1N1CCSCC1	-	-	13.5µM	-	-
COc1cccc(OCc2cc(C(=O)N3CCCC3c3ccccn3)no2)c1 (stereo not given)	?	2.2µM	15µM	.	2.8µM
COc1cccc2cc(-c3nc(-c4cccs4)cs3)c(=O)oc12	?	3.5µM	5.4µM	14µM	3.5µM
O=S1(=O)C=C(Sc2nc3ccccc3s2)c2ccccc21	-	-	2.7µM	-	-
CCOC(=O)C1=C(C)NC(c2cccs2)C(=O)N1 (stereo not given)	-	-	-	-	-
Cc1nnc(NC2=NCCC2)o1	-	-	-	?	-
CCOC(=O)/C(C#N)=C/c1ccc(OC(=O)c2ccccn2)cc1	-	-	-	-	-
Cn1nccc1C(=O)Nc1ccn(C23CC4CC(CC(C4)C2)C3)n1	?	-	27µM	-	-
CN(C)c1ccc(NC(=O)CCSc2nc(-c3ccco3)cc(C(F)(F)F)n2)cc1	.	.	9.5µM	-	.
Cc1ccc(NC(=O)NCc2ccc3[nH]c(C)cc3c2)cc1	-	-	?	22.4µM	-
Cc1ccc(OCC(=O)Nc2ccc(O)c(C(=O)O)c2)cc1C	-	-	17µM	-	-
CCn1c(-c2cc(-c3ccc(C)cc3)nc3ccccc23)n[nH]c1=S	-	-	6.7µM	-	-
CC(=O)Nc1nccc(-c2cc(-c3ccccc3)no2)n1	?	3.5µM	?	.	2.2µM
COc1ccc(C(=O)NNc2ncnc3c2cnn3-c2ccccc2)cc1	.	.	-	.	.
C/C(=N\NC(=O)c1c(Cl)c(C)nn1C)c1cccc(NC(=O)C2CCCC2)c1	-	-	17µM	.	-
Cc1cc(N2CCCC2)ccc1/C=C1\NC(=S)N(C)C1=O	-	?	13.5µM	.	3.16µM
Cc1ccc(/C=C/C(=O)N2CCc3ccccc3C2)cc1	?	-	11µM	-	-
COc1ccc(CNC(=O)C2CC(c3ccc(OC)cc3)=NO2)cc1 (stereo not given)	-	-	-	-	-
C#CCNC(=O)C1=C[C@@H](c2coc3ccccc3c2=O)C[C@@H](OCCCCO)O1	-	-	-	.	-
c1ccc(OCCCCN2CCCCC2)cc1	-	-	-	.	-
O=C(COC(=O)c1c2c(nc3ccccc13)/C(=C/c1ccco1)CC2)NC1CCCC1	-	-	5.4µM	-	-
SMILES	ELG1 genotox	NPC1 promoter act	FLuc modulator	SMN2 splice enh	Rab9 prom act
COc1cc(C(=O)Nc2ccc(-n3cnnn3)c(C)c2)cc(OC)c1OC	-	-	?	-	-
O=C(Nc1nc(-c2ccc(Cl)s2)cs1)c1cccs1	-	?	10.7µM	-	-
COc1ccc(NC(=O)c2c(NCc3ccc(N(C)C)cc3)sc3c2CCC3)cc1	.	.	10.7µM	.	.
O=C1NC(=S)S/C1=C/c1ccc(N2CCOCC2)o1	-	-	9.5µM	-	-
CCCCCCNC(=O)Nc1ccccc1	?	-	?	-	-
Cc1[nH]c2ccccc2c1C(=O)COC(=O)C1CCC(=O)N1 (stereo not given)	-	-	-	-	-
CCCc1cc(=O)oc2c(C)c(OCC(=O)NCCCN3CCOCC3)ccc12	-	-	-	.	-
Cc1ccc2oc(C(=O)Nc3ccc(S(=O)(=O)Nc4onc(C)c4C)cc3)c(C)c2c1	?	-	7.6µM	.	?
CC(C)c1nnc(NC(=O)c2sc3ccccc3c2Cl)s1	-	3.16µM	4.78µM	?	?
